An excerpt weighted towards active compounds, which were near 3.2% of everything screened.
TMEM16A act – TMEM16A chloride channel activators or potentiators, primary screen, cell-based, HTS; Anoctamin-1 (Mus musculus), Q8BHY3; HEK293 TMEM16A/YFP-H148Q/I152L, iodide quench fluorescence; stronger effect = lower value; B-score at 10 µM; actives 0.3% (n = 340,000); AID 623877, 2012;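 active means fluorescence-ratio B-score plate-corrected deviation score at least 3 library SD below zero, with starting fluorescence score within 5 deviations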;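 further: channel opened by trigger with iodide after compound preincubation; score built on the fluorescence ratio of max minus min over baseline; more negative score means more quench and so TMEM16A activation or potentiation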
Target sequence (Q8BHY3 whole entry, looked up): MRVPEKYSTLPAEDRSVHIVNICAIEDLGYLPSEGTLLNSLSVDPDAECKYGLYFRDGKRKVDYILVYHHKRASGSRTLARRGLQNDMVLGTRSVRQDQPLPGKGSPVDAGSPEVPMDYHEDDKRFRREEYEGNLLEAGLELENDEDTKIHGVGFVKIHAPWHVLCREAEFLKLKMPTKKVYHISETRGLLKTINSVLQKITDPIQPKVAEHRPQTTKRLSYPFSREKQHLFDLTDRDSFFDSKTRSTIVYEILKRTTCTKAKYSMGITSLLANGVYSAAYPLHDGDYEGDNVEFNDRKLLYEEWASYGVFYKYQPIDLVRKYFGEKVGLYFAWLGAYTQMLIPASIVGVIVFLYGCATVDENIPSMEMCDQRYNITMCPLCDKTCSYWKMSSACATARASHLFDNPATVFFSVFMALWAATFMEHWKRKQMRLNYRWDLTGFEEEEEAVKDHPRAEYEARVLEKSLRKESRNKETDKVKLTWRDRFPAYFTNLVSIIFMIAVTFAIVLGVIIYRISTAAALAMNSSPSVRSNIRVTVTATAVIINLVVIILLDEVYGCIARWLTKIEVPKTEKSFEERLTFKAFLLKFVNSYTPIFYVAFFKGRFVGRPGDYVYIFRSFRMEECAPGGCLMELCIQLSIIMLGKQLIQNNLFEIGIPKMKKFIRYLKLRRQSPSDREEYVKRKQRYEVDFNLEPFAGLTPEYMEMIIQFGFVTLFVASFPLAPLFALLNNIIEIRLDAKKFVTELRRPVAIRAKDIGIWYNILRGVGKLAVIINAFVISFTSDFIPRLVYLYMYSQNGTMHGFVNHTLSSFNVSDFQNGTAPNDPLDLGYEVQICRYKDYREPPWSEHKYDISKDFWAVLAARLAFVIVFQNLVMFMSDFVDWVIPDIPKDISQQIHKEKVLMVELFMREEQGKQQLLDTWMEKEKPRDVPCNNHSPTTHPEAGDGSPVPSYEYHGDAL
CHT allo act – CHT positive allosteric modulators, primary screen, cell-based, membrane potential dye, choline EC20; CHT-expressing cells; stronger effect = higher value; LV-AA mutant CHT in HEK293 cells; AID 488977, 2010; High affinity choline transporter 1 (Homo sapiens), Q9GZV3; B-score at 10 µM; actives 0.49% (n = 310,000);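 active means initial fluorescence not abnormally high and integrated response B-score, plate-corrected, over 3 SD above library mean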
Kir21 block – inhibitors of mouse Kir2.1 inward-rectifier potassium channel | HEK293-Kir2.1, FluxOR thallium flux fluorescence; stronger effect = lower value | B-score at 10 µM | actives 0.85% (n = 310,000) | AID 1672, 2009;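 active means fluorescence ratio B-score at or below minus 3 SD of library scores, with starting-brightness B-score within 2 SD, cut at about -4.2 in these data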;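 further: channel flux triggered by added potassium and thallium sulfate stimulus; B-score of peak minus minimum fluorescence over baseline after thallium stimulus; more negative B-score means stronger Kir2.1 block with less thallium influx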
CHT inh – inhibitors of human choline transporter CHT; actives 0.86% (n = 310,000); High affinity choline transporter 1 (Homo sapiens), Q9GZV3; CHT-expressing cells, membrane potential dye, choline response; stronger effect = lower value; B-score at 10 µM; AID 488975, 2010;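 active means B-score over 3 SD under the library average, and starting fluorescence ratio not unusually high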;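 further: choline stimulus applied at its EC90 after an EC20 pre-addition; B-score computed on integrated fluorescence ratio after choline addition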
TMEM16A inh – TMEM16A chloride channel inhibitors, primary screen, cell-based, HTS; Anoctamin-1 (Mus musculus), Q8BHY3; HEK293 TMEM16A/YFP iodide influx fluorescence, ionomycin; normalized B-score (activity score, 25-100; higher = stronger inhibition) at 10 µM; actives 1.2% (n = 310,000); AID 588511, 2011;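 active means ratio plate-corrected score three or more library SD toward inhibition, starting fluorescence score within five deviations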;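 further: score derived from kinetic fluorescence span divided by baseline fluorescence per well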
Rce1 inhib – yeast Rce1p protease inhibitors, primary screen, biochemical, fluorescence, cell-free homogeneous; CAAX prenyl protease 2 (Saccharomyces cerevisiae (strain ATCC 204508 / S288c)), Q03530; yeast membranes, quenched prenylated peptide cleavage fluorescence; calls only; actives 0.27% (n = 290,000); AID 2563, 2010;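 active means fall in fluorescence gain of 50% or more versus controls, with final raw signal at or below 3038400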;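 further: plate controls were neutral control wells for no effect and wells lacking membranes for full effect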
Numbers without * were called inactive; i = inactive; . = no result given; + = active, no number.

SMILES	TMEM16A act	CHT allo act	Kir21 block	CHT inh	TMEM16A inh	Rce1 inhib
NCC12CC3CC(C1)CC(c1ccc(Br)cc1)(C3)C2	i	i	-9.46*	i	i	i
C(#Cc1ccccc1)C[N+]1(CC#Cc2ccccc2)CCCC1	i	i	-1.25	i	i	i
CCCCC(=O)NC(c1ccc([N+](=O)[O-])cc1)c1c(O)ccc2ccccc12 (stereo not drawn)	i	i	0.79	i	100*	i
CCOC(=O)/C(C#N)=N\Nc1cc(Cl)ccc1OC	i	i	-0.48	i	i	i
CC(=O)Nc1nc(=S)ss1	i	i	-0.1	i	i	i
CC(C)=CCC/C(C)=C/CC(C)(C)CNCCN1CCNCC1	.	i	-8.25*	i	i	i
CCC[C@@H](CNC)NC[C@H](Cc1ccccc1)NCCCCc1ccccc1	i	i	-4.47*	i	i	i
COC(=O)c1ccc(CSc2nc(-c3ccco3)cc(C(F)(F)F)n2)o1	-5.05*	i	0.76	i	i	i
CCn1cc(/C=C(\NC(=O)c2ccccc2OC)C(=O)NCCCn2ccnc2)c2ccccc21	i	i	-0.17	i	i	i
CC(C)OP(=O)(CCP(=O)(OC(C)C)OC(C)C)OC(C)C	i	i	-0.33	i	i	i
CCCSc1nc2sc3c(c2c(=O)n1CC)CC(C)(C)OC3	i	i	0.52	i	i	i
COc1ccc(C2CC(C(F)(F)F)n3nc(CO)c(Cl)c3N2)cc1OC (stereo not drawn)	-13.7*	i	0	i	i	i
Cc1cc(C)nc(-n2nc(C)cc2Nc2ccccc2)n1	i	i	-0.59	-5.23*	i	i
O=C(Cc1cccc2ccccc12)OCn1nnc2ccccc2c1=O	i	i	0.04	i	i	i
CCOC(=O)C1CCN(S(=O)(=O)c2c(Cl)ccc3nonc23)CC1	i	i	-1.14	-5.42*	i	i
CC(C)O/C(=N/S(=O)(=O)c1ccc(Cl)cc1)c1ccccc1	i	.	.	.	.	.
Cc1ccc(C2(CCNCc3ccc(N(C)C)cc3)CCOC(C(C)C)C2)cc1 (stereo not drawn)	i	i	-4.68*	i	i	i
Cc1ccc(S(=O)(=O)Oc2ccccc2/C=N/Nc2ccc(C(=O)O)cc2)cc1	i	i	1.22	i	i	i
COc1ccc(C(=O)/C=C/c2ccc(OC)cc2OC)c(O)c1	i	i	-0.3	i	i	+
O=[N+]([O-])c1cccc(N(CC2CO2)S(=O)(=O)c2ccccc2)c1 (stereo not drawn)	i	i	-4.71*	i	i	i
COc1cccc(OCc2nnc(SCC(=O)OC3CCCCC3)n2C)c1	i	i	-4.83*	i	i	i
N/C(=N\OC(=O)COc1ccc(Cl)cc1Br)c1ccncc1	-39.1*	.	.	.	.	.
Clc1ccc(COc2ccccc2CNCc2cccnc2)cc1	i	i	-2.15	i	i	i
O=C(Nc1ccccc1)c1ccccc1NS(=O)(=O)c1ccc(Cl)s1	i	i	-0.99	i	100*	i
Cc1coc2cc3oc(=O)c(CCC(=O)NC4CC4)c(C)c3cc12	i	i	0.18	i	i	.
SMILES	TMEM16A act	CHT allo act	Kir21 block	CHT inh	TMEM16A inh	Rce1 inhib
CS(=O)(=O)c1ccc(C(=O)OCc2nnc(-c3ccccc3)o2)cc1[N+](=O)[O-]	-46.2*	.	0	.	.	i
O=S(=O)(Nc1ncnc2sc3c(c12)CCC3)c1ccc(Cl)s1	i	i	0.07	i	25*	i
Fc1ccc(C(CCCn2nnc(-c3cccnc3)n2)c2ccc(F)cc2)cc1	i	i	0.01	i	100*	i
O=C(NCc1ccc(Cl)cc1)C1CCN(c2nnc(N3CCCC3=O)s2)CC1	i	i	0.25	i	i	i
CCCC1CC(C)(/C(C)=N\NC(N)=S)OC1=O (stereo not drawn)	i	i	-1.26	-9.26*	i	i
CN1CCC(=C(c2ccccc2)c2ccc(Br)cc2)CC1	i	i	-8.6*	i	i	i
Cc1cccc2[nH]c3c(N4CCN(C(=O)c5ccco5)CC4)ncnc3c12	i	i	-1.17	i	i	i
COc1ccccc1C(CCN(Cc1ccccc1)C(C)=O)c1ccco1 (stereo not drawn)	-9.15*	i	-5.28*	i	i	i
N/C(=N\OC(=O)c1cc(Cl)ccc1Cl)c1ccncc1	-10.4*	i	1.55	i	i	i
Cc1cccc(Nc2cc(=O)n(C)c(=O)[nH]2)c1	i	i	0.76	i	i	i
Cc1ccc(S(=O)(=O)Nc2ccccc2C(=O)NCC2CCCO2)cc1 (stereo not drawn)	.	i	-0.5	i	i	+
CC(C)CCn1nnnc1C(C(C)C)N1CCC(C(N)=O)CC1 (stereo not drawn)	i	i	0.08	i	100*	i
Cc1ccc(S(=O)(=O)N2CCCN(c3nc4cc(C)ccc4cc3C#N)CC2)cc1	-14*	i	0.22	i	i	i
CCn1c(SCC(=O)Nc2nc(-c3ccccc3)cs2)nnc1-c1ccccc1	i	i	-0.18	i	i	i
Cc1ccc(S(=O)(=O)N2CCN(C(=O)CN3CCN(c4ccc(O)cc4)CC3)CC2)cc1	i	.	.	.	.	.
COc1ccc(NCC(=O)N/N=C/c2cc([N+](=O)[O-])ccc2N2CCCC2)cc1	i	i	0.88	i	i	i
CN(C)c1ccc(NC(=O)Nc2cccc(Cl)c2)cc1	i	i	-2.78	i	i	i
Cc1ccc(OCCn2cc(C#N)c3ccccc32)cc1	i	i	1.05	i	100*	.
COc1cc(OC)c(CN2CCC(Cc3ccccc3)CC2)cc1Br	i	i	-4.82*	i	i	i
CC(C)CCOc1ccc(CO[C@@H]2[C@H]3OC(C)(C)O[C@H]3O[C@@H]2C(O)CO)cc1 (stereo partly drawn)	i	i	1.11	i	i	i
COc1cccc(CC(=O)OCC(=O)N(C)CC(=O)Nc2ccccc2Cl)c1	i	.	.	.	.	.

Screening results deposited in PubChem BioAssay by several laboratories.
